An excerpt weighted towards active compounds, which were near 11% of everything screened.
ALDH1A1 inh: blocks purified human ALDH1A1 activity; Purified ALDH1A1, NADH fluorescence, propionaldehyde substrate; AID 1030; 220,000 tested, 7.3% active; Potency, µM (highest dose often 75.3 µM), for the others: at the top dose activity, negative = inhibition, usual class: inhibitors; P00352; active = well fitted inhibition curve with a large enough effect, not every such curve was filed as active; inconclusive = small, poorly fitted or top-dose-only effect, or another doubt; inactive = no such curve, though single readings can be large or run the other way;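 also: potency is read from the fitted curve at half-maximal effect; plate controls were no enzyme wells and a reference inhibitor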
IMPase inh: membrane-permeable compound that blocks inositol monophosphatase; CHO-M1 cells, IP1 accumulation, HTRF TR-FRET ratio; inhibition (IP1 accumulation), % at 46.1 µM; 120,000 tested, under 10 active; AID 901; active = well fitted curve in the direction sought with a large enough effect in the signal ratio, not every such curve was filed as active; inconclusive = small, poorly fitted or top-dose-only effect, or a change in a side signal; inactive = no such curve, though single readings can be large or run the other way; the % refers to the signal ratio;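 also: cells stimulated with carbachol in lithium chloride buffer; plate controls were DMSO basal wells for no effect and reference inhibitor wells for full effect; higher means more IMPase inhibition seen as more IP1 and lower FRET ratio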
Target sequence (P97697 whole entry, looked up): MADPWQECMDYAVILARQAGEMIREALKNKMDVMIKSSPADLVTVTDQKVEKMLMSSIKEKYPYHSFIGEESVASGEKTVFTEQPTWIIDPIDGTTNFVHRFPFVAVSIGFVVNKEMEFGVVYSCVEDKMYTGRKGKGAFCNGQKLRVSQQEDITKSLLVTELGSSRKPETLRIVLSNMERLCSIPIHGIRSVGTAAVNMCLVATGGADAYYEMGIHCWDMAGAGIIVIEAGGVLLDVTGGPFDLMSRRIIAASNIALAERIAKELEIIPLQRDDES
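Carbachol-driven Gq signalling in CHO-M1 cells (2000/well) generates IP1. Compounds that block IMPase raise IP1 and so reduce the FRET signal from Eu-anti-IP1 and d2-IP1 after a 10 min room-temperature lysis.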
PNC assembly inh: inhibitors of perinucleolar compartment assembly. 140,000 tested, 3.1% active. PC3M PTB-GFP, PNC prevalence imaging, 16 h; stronger effect = lower value. activity change (PNC), negative = inhibition, % at 10 µM;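 active = readout at or below -70, meaning at least 70% loss of cells showing the perinucleolar compartment, a nuclear body marking cancer cells; inconclusive = readout between -30 and a set limit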;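 also: plate controls were DMSO wells for no effect and camptothecin positive control wells for full effect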
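Compounds are pinned in duplicate onto adhered PC3M cells stably expressing GFP-tagged PTB and incubated 16 h at 37 C. Cells are then fixed, nuclei stained with Hoechst, and PNC-positive cells counted.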
ALOX12 inhib: blocks human 12-lipoxygenase activity; purified 12-hLO, xylenol orange hydroperoxide absorbance; P18054; Potency, µM (titrated, usually from 57.1 µM), for the others: top-dose activity change, negative = inhibition, hits mostly inhibitors; 150,000 tested, 0.12% active; also: potency is read from the fitted curve at half-maximal effect; nearly all actives have a fitted effect of over 55% in size
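Purified human 12hLO (150 nM), preincubated 15 min with compound, then 40 uM arachidonic acid for 30 min, room temperature, Hepes pH 7.0 with 0.01% Triton X-100. Hydroperoxide detected by ferrous iron/xylenol orange; 573/405 nm absorbance ratio gives reaction progress.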
HPGD inh: HPGD (human) dehydrogenase inhibition; P15428; purified HPGD, NADH fluorescence kinetic, PGE2 substrate; Potency, µM, without a hit: at the highest dose activity change, negative = inhibition, most hits filed as inhibitors; 150,000 tested, 4.3% active; AID 894; active = well fitted inhibition curve with a large enough effect, not every such curve was filed as active; inconclusive = small, poorly fitted or top-dose-only effect, or another doubt; inactive = no such curve, though single readings can be large or run the other way; also: potency is read from the fitted curve at half-maximal effect
Target sequence (P15428 whole entry, looked up): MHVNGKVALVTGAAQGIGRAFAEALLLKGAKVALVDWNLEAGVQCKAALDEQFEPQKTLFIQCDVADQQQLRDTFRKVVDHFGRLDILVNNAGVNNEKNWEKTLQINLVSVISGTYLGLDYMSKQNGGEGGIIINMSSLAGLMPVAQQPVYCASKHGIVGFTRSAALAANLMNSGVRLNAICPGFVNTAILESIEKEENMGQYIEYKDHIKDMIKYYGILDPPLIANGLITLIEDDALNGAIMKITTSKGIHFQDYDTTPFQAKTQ
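NADH formation kinetics: reaction with 30 uM PGE2 and 1 mM NAD+ (final), 20 nM enzyme, Tris-HCl pH 8 with Tween 20, after 15 min compound preincubation at room temperature. Fluorescence change, last versus first of five reads.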
IMPase Li cell: cell-permeable IMPase inhibitors with lithium potentiation. CHO-M1 cells, IP1 TR-FRET (IP-One), carbachol + lithium. Potency, µM (top dose mostly 59.4 µM), for inactives: at the highest dose activity, negative = IMPase inhibition, actives largely listed as inhibitors. 210,000 tested, 0.35% active;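 also: IP1 builds up when IMPase is blocked and the TR-FRET signal falls; potency is read from the fitted curve at half-maximal effect; plate controls were basal vehicle for no effect and high inhibitor control for full effect; nearly all actives have a fitted effect of over 50% in size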
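CHO cells stably expressing M1 receptor (2000/well) were cultured 16–30 h, then exposed to compounds with a small lithium addition for 30 min at 37C. IP1 was measured by TR-FRET competition; AC50 from Hill fits.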
Starred values were filed as active, the others as inactive; ? = inconclusive; / = not tested or not shown; [ ] = dose if it differs, or a comment. Unless noted, calls follow the shape of the dose curve; as a rule, active = well fitted curve in the direction sought with a large enough effect; inconclusive = small, poorly fitted or top-dose-only effect, or another doubt; inactive = no such curve, though single readings can be large; an effect the other way counts as inactive or inconclusive. Unless noted, % is scaled to controls: 0 for no effect and ±100 for the full control effect.

SMILES	ALDH1A1 inh	IMPase inh	PNC assembly inh	ALOX12 inhib	HPGD inh	IMPase Li cell
Cn1c2c(c(=O)n(C)c1=O)C(c1ccccc1[N+](=O)[O-])CC(=O)N2 (stereo not given)	/	2	/	/	/	/
COc1ccc(/C=N/Nc2ccccc2)cc1Cn1nc(C)c([N+](=O)[O-])c1C	-10%	5	-98*	-18%	0%	31%[38.3 µM]
Cc1cc(-c2nc3c4c5c(sc4[nH]c(=O)n3n2)CCC5)c(C)o1	-8%	6	-8	-6%	20µM*	1%
COc1ccccc1N/N=C/c1ccc2c(c1)OCO2	?	/	?	-4%	16µM*	1%
COc1cccc(OCCCOc2ccc([N+](=O)[O-])cc2Cl)c1	-6%	-8	-16	-7%	18µM*	17%[38.3 µM]
Cc1nn(C)cc1/C=C/C(=O)c1ccccc1	-13%	2	13	4%	-11%	30%[38.3 µM]
COc1ccc(Cc2nn3c(Cn4nnc5ccccc54)nnc3s2)cc1	11µM*	-7[1.84 µM]	?	1%	22µM*	-7%[38.3 µM]
Oc1cccc(C(=S)N2CCCCC2)c1	11µM*	/	/	/	/	8%
Cn1c(CSc2nc3ccc(Br)cc3[nH]2)nc2ccccc21	4%	4	55	-9%	-7%	-1%[38.3 µM]
CC(NC(=O)COC(=O)C1CSC2(C)CCC(=O)N12)C12CC3CC(CC(C3)C1)C2 (stereo not given)	4.5µM*	/	/	/	/	10%
Cc1oc2ccc(O)c(CN3CCOCC3)c2c1C(C)O (stereo not given)	7.1µM*	13	?	7%	-3%	21%
CCN1C(=O)[C@H]2[C@H]3[C@H](O)[C@H](O)C/C(=N/NC(=O)OCc4ccc(OC)cc4)[C@H]3CC[C@@H]2C1=O	5%[13.5 µM]	/	/	/	/	/
O=C(O)[C@@H](Cc1c[nH]c2ccccc12)C(=O)NO	-4%[13.5 µM]	/	/	1%[11.4 µM]	-12%	-13%
Cc1ccc(C)n1N1C(=O)/C(=C\c2ccc(Cl)cc2)SC1=S	?	1	72	-9%	-16%	-3%[38.3 µM]
Cc1ccccc1-c1cncnc1N1CCNCC1	-9%	/	/	0%	-2%	7%
O=C1[C@H]2CCC=C[C@H]2[C@H](c2ccccc2Br)N1Cc1ccccc1	?	/	/	-3%[0.00818 µM]	-12%	31%
C/C=C/c1ccc(OCCCCn2cncn2)c(OC)c1	?	-1	26	-13%	-12%	15%[38.3 µM]
CC(=O)OC[C@H]1O[C@@H](O/N=C2/[C@H]3O[C@@H]3[C@@H](O)[C@H]3[C@H]2CCn2c(=O)n(-c4ccccc4)c(=O)n23)[C@H](OC(C)=O)[C@@H](OC(C)=O)[C@@H]1OC(C)=O	-10%[13.5 µM]	/	/	/	/	/
O=C(c1cccc(S(=O)(=O)N2CCc3ccccc32)c1)N1CCN(c2ccccn2)CC1	13µM*	/	/	/	/	27%
O=C(COc1ccccc1[N+](=O)[O-])c1ccccc1	2µM*	/	/	/	/	-3%
Cc1cc(C)c(S(=O)(=O)/N=C2/C=C(SCC(=O)O)C(=O)c3ccccc32)cc1C	7.1µM*	/	/	/	/	7%
c1ccc(-c2nn3c(Cn4cnc5ccccc54)nnc3s2)cc1	2.2µM*	-5	-3	0%	4.5µM*	11%
NC(=O)SCC(=O)Nc1ccc(Cl)cc1	?	-1	-23	-18%	4.5µM*	-9%[38.3 µM]
Cc1ccc(C(=O)CNc2ccccc2C)cc1	11µM*	/	?	-3%	-10%	5%
O=C(CCN1CCCCC1)c1ccccc1	1.1µM*	-4	21	10%	-21%	32%[38.3 µM]
Cc1ccc(-c2nc(=S)c3c(n2Cc2ccco2)CC(C)(C)OC3)cc1	?	-2	7	-5%	-3%	4µM*
C[N+](C)(C)c1ncnc2c1ncn2[C@@H]1CCCCO1	-1%[13.5 µM]	/	/	-2%[11.4 µM]	-7%	-9%
Cn1cccc1C(=O)N1CCC2(CCCN(c3ccccn3)C2)CC1	?	/	/	-4%	-26%	20%
COCCNC(=O)c1c(N)sc2c1CCCC2	?	?	7	-23%	?	27%[38.3 µM]
CC(C)OC(=O)c1c(NC(=O)CCn2nnc3ccccc32)sc2c1CCCC2	25µM*	10	?	-4%	-27%	8%[38.3 µM]
